Abeta rescue: qHTS for compounds that reverse cellular toxicity of Amyloid beta (A-beta) peptide in yeast: Primary Screen; yeast expressing A-beta42, growth rescue, OD600, 48 h; response scale: 0% DMSO, 100% iron-clioquinol control; Potency, µM (highest dose often 46.1 µM), hits mostly activators; 410,000 tested, 0.063% active; also: nearly all actives have a fitted effect of over 55% in size
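Yeast growth medium received pinned compounds, then yeast cells expressing toxic A-beta were added; plates incubated at 30 C for 48 hr. Growth read as absorbance at 600 nm, normalized to DMSO and equimolar FeCl3 plus clioquinol controls.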
aSyn rescue: qHTS of alpha-syn Inhibitors. Yeast expressing alpha-synuclein, growth rescue, BacTiter-Glo, 24 h. Potency, µM (highest dose often 46.1 µM), inactives show at the highest dose growth rescue (activation), usual class: activators. 370,000 tested, 0.14% active; also: % of control where 0% means no effect; nearly all actives have a fitted effect of over 65% in size
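Readout is rescue of growth in alpha-synuclein-expressing yeast, so inhibitors of toxicity appear as activators. Growth after 24 hr at 30 deg C in galactose medium is quantified by luminescence.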
TDP43 rescue: qHTS of TDP-43 Inhibitors; Potency, µM (top dose mostly 46.1 µM), without a hit: at the highest dose growth rescue (activation), hits mostly activators; TDP-43 expressing yeast growth rescue, BacTiter-Glo, 24 h; 410,000 tested, 1.8% active; also: % of control where 0% means no effect; nearly all actives have a fitted effect of over 50% in size
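Cell-based yeast growth screen: TDP-43 expression induced in galactose, inoculum OD600=0.02 after raffinose pregrowth to mid-log. Read-out BacTiter-Glo luminescence at 24 hr, 30 deg C; inhibition of toxicity seen as signal increase.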
FUS yeast rescue: qHTS for Suppressors of FUS Proteinopathy: Primary screen using FUS-linked yeast assay; S. cerevisiae FUS-expressing, growth rescue, OD600, 24 h; Potency, µM (titrated, usually from 76.6 µM), most hits filed as activators; 390,000 tested, 0.24% active;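 also: plate controls were DMSO vehicle for no effect and reference control for full effect; nearly all actives have a fitted effect of over 55% in size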
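Yeast FUS proteinopathy model; galactose-induced FUS (2%), starting OD 0.005. Cpds in dilution series, 24hr, 30C, 99% humidity. Abs 600 nm growth. Pos ctrl CP55940 (top 92uM final); neg ctrl DMSO.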
Active calls of the source: *; i = inactive; ? = inconclusive; · = no result shown; [ ] = another dose, or the depositor's remark. This is a sample that favours compounds with a hit; in the whole collection about 2.1% have one here. Calls follow the shape of the dose curve; as a rule, active = well fitted curve in the direction sought with a large enough effect; inconclusive = small, poorly fitted or top-dose-only effect, or another doubt; inactive = no such curve, though single readings can be large; an effect the other way counts as inactive or inconclusive. Potency is read from the fitted curve at half-maximal effect.

SMILES	Abeta rescue	aSyn rescue	TDP43 rescue	FUS yeast rescue
O=C(Nc1nnc(C2=COCCO2)o1)c1cccc([N+](=O)[O-])c1	i	-2%	9%	i
CCCCCCn1c(=O)n2n(c1=O)[C@@H]1CN(S(=O)(=O)c3ccc(C)cc3)C[C@]1(O)[C@@H](OC(=O)Nc1cccs1)C2	i	6%	16%	?
CCSc1ccc([C@@H]2[C@@H]3C(=O)N(CC)C(=O)[C@@H]3[C@]3(C(=O)OC)CCCCN23)cc1	i	29%	25µM*	i
Cc1csc(NC(=O)Cc2ccc(Br)cc2)n1	i	-11%	10µM*	i
N#Cc1nccnc1S(=O)(=O)c1cccs1	i	-5%	13µM*	i
Cc1c(-c2ccccc2Br)nc2ccccc2c1C(=O)O	i	3%	5%	·
Cc1ccnc(NS(=O)(=O)c2ccc(NC(=O)Cc3cccs3)cc2)n1	i	4%	14%	?
Cc1ccc([N+](=O)[O-])cc1-c1[nH]c(-c2ccc(O)c(O)c2)nc1-c1ccccc1	i	0%	17%	20µM*
Cc1ccc(C(=O)C2=C(O)C(=O)N(Cc3cccnc3)C2c2ccc(Cl)cc2)o1 (stereo not drawn)	i	-18%	-14%	28µM*
CCCCN1C(=O)C2(OCCCO2)c2cccc(C)c21	i	6%	20µM*	i
O=C(C1CCC1)N1CCN(c2ccc(C(F)(F)F)cc2[N+](=O)[O-])CC1	i	3%	9%	·
COCCCC1CCN(C(=O)c2cc(COc3cc(C)ccc3C)on2)CC1	i	-6%	28µM*	?
COc1ccc(C(=O)/C=C/C(=O)N(Cc2ccc(F)cc2)C(C(=O)NC2CCCCC2)c2ccncc2)c(O)c1 (stereo not drawn)	i	25µM*	20µM*	·
Cn1nc(C(=O)Nc2cccc(C(F)(F)F)c2)c2ccccc2c1=O	i	9%	11µM*	·
COCc1cc(C)nc2sc(C(=O)OC)c(N)c12	i	1%	13µM*	i
O=C(CCS(=O)(=O)c1nc(-c2cccs2)cc(C(F)(F)F)n1)Nc1ccc(Br)cc1	i	·	?	i
CNC(=O)C1CCC(Cn2c(=O)c3sccc3n(CC(=O)NCc3ccc(C)cc3)c2=O)CC1 (stereo not drawn)	i	·	13%	i
CCOC(=O)N1CCN(C(=O)C[C@@H]2C[C@@]3(C(=O)OCC)CCC=C3N(Cc3ccc(Cl)cc3Cl)C2=O)CC1	i	21%	22µM*	?
O=C(c1ccc2nc(N3CCOCC3)sc2c1)N1CCC(Cc2ccccc2)CC1	i	5%	25µM*	?
COc1ccc(CCNC(=O)c2oc3ccc(OC)cc3c2C)cc1	i	-6%	4µM*	i
COc1cc2nc(C)sc2cc1SC	i	-1%	20µM*	?
Cc1cc(OCc2cc(C(=O)N(C)CCc3cnn(C)c3)no2)cc(C)c1Cl	i	6%	3%	i
O=Cc1cn(CC(=O)N2CCc3ccccc32)c2ccccc12	i	-5%	-1%	i
C=CCNc1nc(-c2ccc3c(c2)OCCO3)cs1	i	0%	23%	i
CCCCCCSc1ccc(-c2nc3cnccn3c2NC2CCCCC2)cc1	i	1%	-1%	i
SMILES	Abeta rescue	aSyn rescue	TDP43 rescue	FUS yeast rescue
Cc1ccc(S(=O)(=O)N2[C@@H](c3ccccc3F)C(C(=O)O)=CC[C@H]2c2ccc3c(c2)OCO3)cc1	i	1%	25%	i
COC(=O)C(Cc1ccc(O)cc1)NC(=O)C1CCN(S(=O)(=O)c2ccc(C)cc2)CC1 (stereo not drawn)	i	-3%	-1%	i
Cc1cc(C)cc(N2C(=O)CC(Sc3ccccc3C(=O)O)C2=O)c1 (stereo not drawn)	i	-75%	22µM*	i
Cc1ccc(CSc2nc3ccc(NC(=O)CC(C)C)cc3s2)cc1	i	·	12%	i
O=C(O)c1cccc2c1C(=O)N(CC1CCCO1)C2 (stereo not drawn)	i	0%	18%[9.22 µM]	i
CCCCNC(=O)CCCn1c(=O)c2ccccc2n(CC(=O)Nc2ccccc2OCC)c1=O	i	·	0%	i
Cc1cc(SCC(=O)c2ccc(O)c(O)c2)nc2ccccc12	i	?	22µM*	i
CCC1CCc2c(sc(NC(=O)c3ccco3)c2C(N)=O)C1 (stereo not drawn)	i	-9%	13µM*	i

Compound activity: PubChem, National Center for Advancing Translational Sciences (NCATS)
